The text below walks through data of PubChem BioAssay (Tox21).

The structures appear in SMILES notation. Results filed as inconclusive are left out. Unmarked numbers belong to inactive results. Active and inactive are the calls of the source. Unless noted, calls follow the shape of the dose curve; as a rule, active = well fitted curve in the direction sought with a large enough effect in the repeat runs; inconclusive = weak or mixed curves; inactive = no such curve, though single readings can be large; an effect the other way counts as inactive or inconclusive.

Experiment [1] is described as follows: qHTS assay to identify small molecule agonists of the peroxisome proliferator-activated receptor delta (PPARd) signaling pathway - cell viability counter screen (AID 743211). Also: nearly all actives have a fitted effect of over 55% in size. Also: potency is read from the fitted curve at half-maximal effect. In a few lines: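 HEK293H PPARd-bla, 3000 cells/well; 5 h preincubation 37C/5% CO2; cpd in DMSO, 17 h 37C; B/G FRET substrate 2 h RT; CellTiter-Glo 30 min RT, luminescence.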
On the technique in general: Quantitative high-throughput screening tests each substance at several concentrations.

Experiment [2] in a line: qHTS assay to identify small molecule antagonists of the peroxisome proliferator-activated receptor delta (PPARd) signaling pathway - cell viability counter screen (AID 743213). Also: nearly all actives have a fitted effect of over 50% in size. Also: potency is read from the fitted curve at half-maximal effect. The method, boiled down: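 In this counter screen, HEK293H cells carrying a UAS-beta-lactamase reporter are co-treated with test compounds and 300 nM L165041 (final) for 17 h at 37 C; cell viability is quantified by CellTiter-Glo luminescence.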

Experiment [3] can be described thus: qHTS assay to identify small molecule agonists of the farnesoid-X-receptor (FXR) signaling pathway - cell viability counter screen (AID 743218). Also: nearly all actives have a fitted effect of over 45% in size. Also: potency is read from the fitted curve at half-maximal effect. In a few lines: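 Viability counter screen in the same wells: CellTiter-Glo luminescence, 30 min room-temperature incubation, measured after the beta-lactamase read. Cells were GeneBLAzer FXR-UAS-bla HEK 293T, compound-treated 16 h at 37C.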

Experiment [4] can be described thus: qHTS assay to identify small molecule antagonists of the farnesoid-X-receptor (FXR) signaling pathway - cell viability counter screen (AID 743221; active = well fitted cell-killing curve with a large enough effect in the repeat runs, not every such curve was filed as active; also: nearly all actives have a fitted effect of over 50% in size; also: potency is read from the fitted curve at half-maximal effect). In a few lines:
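Luminescence from CellTiter-Glo measures cytotoxicity in GeneBLAzer FXR-UAS-bla HEK 293T cells. Cells were exposed to compounds with 50 uM chenodeoxycholic acid (final) for 16 h at 37 C, in wells also used for the reporter readout.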

Experiment [5] addresses Bile acid receptor (Homo sapiens) (UniProt Q96RI1). The experiment can be described thus: qHTS assay to identify small molecule antagonists of the farnesoid-X-receptor (FXR) signaling pathway (AID 743217; active = well fitted inhibition curve with a large enough effect in the signal ratio in the repeat runs, not every such curve was filed as active; the % refers to the signal ratio). The method, boiled down: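 Antagonist mode: chenodeoxycholic acid at 50 uM final stimulates a UAS-driven beta-lactamase reporter in HEK 293T FXR-bla cells during 16 h, 37C compound exposure. Read-out is FRET substrate fluorescence after 2 h at room temperature.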

The target is the same in experiment [6]. Nature of the experiment: qHTS assay to identify small molecule agonists of the farnesoid-X-receptor (FXR) signaling pathway (AID 743220; active = well fitted activation curve with a large enough effect in the signal ratio in the repeat runs, not every such curve was filed as active; the % refers to the signal ratio). In a few lines: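 FXR-UAS-bla HEK 293T cells carrying a UAS-driven beta-lactamase reporter were plated for 5 h at 37C/5% CO2, then exposed to DMSO-dissolved Tox21 10K compounds for 16 h at 37C. A LiveBLAzer B/G FRET substrate was loaded for 2 h at room temperature before fluorescence reading.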

For experiment [7], the target named is Vitamin D3 receptor (Homo sapiens) (UniProt P11473). The experiment can be described thus: qHTS assay to identify small molecule agonists of the vitamin D receptor (VDR) signaling pathway (AID 743222; calls by dose curve). In a few lines:
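Agonist mode, beta-lactamase reporter: fluorescence from LiveBLAzer B/G FRET substrate (2 h, room temperature) read after 16 h compound treatment at 37 C of VDR-bla cells, which were pre-incubated 4 h after seeding.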

Experiment [8] shares this target. The experiment can be described thus: qHTS assay to identify small molecule antagonists of the vitamin D receptor (VDR) signaling pathway (AID 743223; active = well fitted inhibition curve with a large enough effect in the signal ratio in the repeat runs, not every such curve was filed as active; the % refers to the signal ratio). In a few lines: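 Antagonist mode uses 1alpha,25-dihydroxyvitamin D3 at 3 nM final as stimulus. VDR-bla cells receive compounds in DMSO, incubate 16 h at 37C, then a beta-lactamase FRET substrate for 2 h at room temperature before fluorescence measurement.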

Experiment [9] concerns the target Peroxisome proliferator-activated receptor delta (Homo sapiens) (UniProt Q03181). The experiment can be described thus: qHTS assay to identify small molecule antagonists of the peroxisome proliferator-activated receptor delta (PPARd) signaling pathway (AID 743215; active = well fitted inhibition curve with a large enough effect in the signal ratio in the repeat runs, not every such curve was filed as active; the % refers to the signal ratio;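 also: cells stimulated with agonist L165041 at 300 nM final during compound exposure; series mostly up to about 62 µM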). The method, boiled down:
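Agonist L165041 (300 nM final) added with compound to PPARd-bla HEK293H UAS-bla reporter cells; 17 h incubation at 37 C. Read-out: LiveBLAzer FRET substrate, 2 h at room temperature, fluorescence intensity.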

The target is the same in experiment [10]. Nature of the experiment: qHTS assay to identify small molecule agonists of the peroxisome proliferator-activated receptor delta (PPARd) signaling pathway (AID 743212; calls by dose curve). In a few lines: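 Steps: seed PPARd-bla HEK293H cells; incubate 5 h, 37 C, 5% CO2; add compounds in DMSO; incubate, 37 C; add LiveBLAzer B/G FRET substrate; hold 2 h at room temperature; measure fluorescence.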
% is scaled to controls: 0 for no effect and ±100 for the full control effect.

Peroxisome proliferator-activated receptor delta (Homo sapiens), sequence (Q03181 whole entry, looked up): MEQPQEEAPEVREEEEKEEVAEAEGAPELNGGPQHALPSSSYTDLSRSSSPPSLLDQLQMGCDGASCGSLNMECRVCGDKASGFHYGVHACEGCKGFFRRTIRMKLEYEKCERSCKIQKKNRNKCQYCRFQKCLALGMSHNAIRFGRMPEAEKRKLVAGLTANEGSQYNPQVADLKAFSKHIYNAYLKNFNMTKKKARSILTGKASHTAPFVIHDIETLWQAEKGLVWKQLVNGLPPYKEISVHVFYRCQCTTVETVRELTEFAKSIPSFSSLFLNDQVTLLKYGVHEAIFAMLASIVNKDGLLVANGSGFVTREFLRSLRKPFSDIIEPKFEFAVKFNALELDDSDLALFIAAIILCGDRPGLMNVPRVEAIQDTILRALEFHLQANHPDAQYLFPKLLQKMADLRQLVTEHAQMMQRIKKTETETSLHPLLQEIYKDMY
Vitamin D3 receptor (Homo sapiens), sequence (P11473 whole entry, looked up): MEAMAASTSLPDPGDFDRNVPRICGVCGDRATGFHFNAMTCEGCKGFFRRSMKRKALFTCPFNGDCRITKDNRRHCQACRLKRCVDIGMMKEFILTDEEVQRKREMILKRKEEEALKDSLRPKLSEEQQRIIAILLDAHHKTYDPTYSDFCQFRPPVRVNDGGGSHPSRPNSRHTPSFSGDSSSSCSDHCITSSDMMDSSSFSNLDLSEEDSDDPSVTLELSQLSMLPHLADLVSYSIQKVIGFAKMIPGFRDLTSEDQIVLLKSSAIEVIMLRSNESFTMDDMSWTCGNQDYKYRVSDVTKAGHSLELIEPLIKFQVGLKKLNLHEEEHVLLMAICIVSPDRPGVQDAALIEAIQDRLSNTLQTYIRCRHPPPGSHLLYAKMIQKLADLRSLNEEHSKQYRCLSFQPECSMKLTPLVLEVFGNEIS
Bile acid receptor (Homo sapiens), sequence (Q96RI1 whole entry, looked up): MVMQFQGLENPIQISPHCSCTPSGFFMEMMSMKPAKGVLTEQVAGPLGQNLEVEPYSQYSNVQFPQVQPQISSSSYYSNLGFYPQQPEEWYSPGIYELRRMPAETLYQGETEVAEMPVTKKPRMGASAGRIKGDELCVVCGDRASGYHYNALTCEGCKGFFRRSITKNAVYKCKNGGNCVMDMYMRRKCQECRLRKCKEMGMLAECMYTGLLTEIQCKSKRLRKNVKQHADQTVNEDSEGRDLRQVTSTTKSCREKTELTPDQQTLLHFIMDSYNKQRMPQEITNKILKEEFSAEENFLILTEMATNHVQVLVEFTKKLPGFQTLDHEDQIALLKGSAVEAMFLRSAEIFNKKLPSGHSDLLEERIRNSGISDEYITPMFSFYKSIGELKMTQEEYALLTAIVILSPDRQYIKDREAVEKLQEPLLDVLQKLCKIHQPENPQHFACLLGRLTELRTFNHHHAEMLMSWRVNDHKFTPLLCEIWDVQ

In the case of `COc1cc(OC)c2ccc(=O)oc2c1`, the Potency entry in experiment [1], in [2], in experiment [3] and in experiment [4] was “inactive” each time.

Regarding `C=C(C)C(=O)OCCC(F)(F)C(F)(F)C(F)(F)C(F)(F)C(F)(F)C(F)(F)F`, the Potency entry in [1], in [2], in [3], in experiment [6] and in experiment [4] was “inactive” in each case. Further, the molecule was called inactive in experiment [5], in [7] and in experiment [8].

For the molecule `CCCCCCOC(=O)CCCCC`, the Potency entry in experiment [1], in experiment [2], in experiment [3] and in [4] was “inactive” throughout. Further, the molecule was called inactive in [7].

On to `CNC1CCCN(c2c(F)cc3c(=O)c(C(=O)O)cn(C4CC4)c3c2OC)C1` (centres undefined), for which the Potency entry in experiment [1], in experiment [2], in experiment [3], in experiment [6] and in experiment [4] was “inactive” each time. Further, the call in experiment [5], in experiment [7] and in experiment [8] was inactive.

Regarding `CC(=O)Oc1cccc(O)c1`, the Potency result in [1], in experiment [2], in [3], in experiment [6] and in experiment [4] was “inactive” each time. Further, the molecule was called inactive in experiment [5] and in experiment [8].

For `CC(C(=O)O)c1ccc(C(=O)c2cccs2)cc1` (centres undefined), the Potency result in [1], in experiment [2], in experiment [3] and in experiment [4] was “inactive” each time. For the same molecule, the outcome in experiment [7] and in [8] was inactive.

Turning to `CNS(=O)(=O)c1cc(C(=O)N2CCC(CCN3C4CCC3CC(n3c(C)nc5ccccc53)C4)(c3cccc(F)c3)CC2)c(Cl)cc1F` (centres undefined), the Potency in experiment [1] was 8.71 µM (active); in [2], 7.76 µM (active); in experiment [3] it was 7.76 µM (active); in experiment [4], 21.9 µM (active).

With `CCCCCCC(CO)CCCC` (centres undefined), the Potency entry in [1], in experiment [2], in experiment [9] and in experiment [4] was “inactive” in each case. The molecule was called inactive in experiment [7] and in [8].

In the case of `O=C(NC(Cc1cc(=O)[nH]c2ccccc12)C(=O)O)c1ccc(Cl)cc1` (centres undefined), the Potency entry in experiment [1], in [2], in experiment [3] and in [4] was “inactive” throughout. For the same molecule, in experiment [7], the molecule was classed as inactive.

In the case of `Cc1ccc2nc(N)[nH]c(=O)c2c1Sc1ccncc1`, the Potency entry in experiment [1], in experiment [2], in [9], in experiment [6] and in experiment [4] was “inactive” throughout. The molecule was called inactive in [7] and in experiment [8].

For the molecule `CC(C)(O)c1coc(S(=O)(=O)NC(=O)Nc2c3c(cc4c2CCC4)CCC3)c1`, the Potency result in experiment [1], in [2], in experiment [3], in [6] and in [4] was “inactive” each time. Moreover, the call in experiment [5] and in experiment [7] was inactive.

As to `Cc1cc(CCCOc2c(C)cc(-c3noc(C(F)(F)F)n3)cc2C)on1`, the Potency entry in experiment [1], in experiment [2], in [3] and in experiment [4] was “inactive” in each case. Further, the molecule was classed as inactive in experiment [7] and in experiment [8].

As to `CC(=O)OCC(C)C`, the Potency result in experiment [1], in experiment [2], in experiment [3] and in [4] was “inactive” throughout. Besides, the call in experiment [7] and in experiment [8] was inactive.

On to `CCC1CCC(CCC(=O)O)C1` (centres undefined), for which the Potency entry in experiment [1], in experiment [2], in experiment [3], in experiment [6] and in [4] was “inactive” throughout. Also, the result in [5] and in experiment [8] was inactive.

In the case of `O=C(O)c1cccc(C[C@@H]2COc3ccc(OCc4nc5cc(F)ccc5s4)cc3[C@@H]2O)c1`, the Potency result in experiment [1], in [2], in [3] and in [4] was “inactive” in each case. Besides, the call in [7] was inactive.

With `COC(OC)OC`, the Potency result in experiment [1], in experiment [2], in experiment [3] and in experiment [4] was “inactive” each time. Also, the molecule was classed as inactive in [7].

For `O=P(O)(O)Oc1ccccc1`, the Potency result in [1], in experiment [2], in [3], in experiment [6] and in experiment [4] was “inactive” each time. The call in experiment [5], in experiment [7] and in [8] was inactive.

As to `CC1=CC[C@@]23C[C@@H]1C(C)(C)[C@@H]2CC[C@H]3C`, the Potency entry in experiment [1], in experiment [2], in experiment [3] and in experiment [4] was “inactive” in each case.

Consider `O[C@@H](CNC[C@H](O)[C@H]1CCc2cc(F)ccc2O1)[C@@H]1CCc2cc(F)ccc2O1`, for which the Potency in experiment [1] was 23.7 µM (active); in experiment [2], 23.7 µM (active); in experiment [3], 13.3 µM (active); in experiment [4] it was 29.8 µM (active). Further, the Potency result in experiment [6] was “inactive”.

As for `CC12CC3CC(C)(C1)CC(N)(C3)C2`, the Potency entry in experiment [1], in [2], in [3] and in [4] was “inactive” throughout. Moreover, the result in [7] was inactive.

As to `CCN(Cc1cccc(S(=O)(=O)O)c1)c1ccc(C(=C2C=CC(=[N+](CC)Cc3cccc(S(=O)(=O)O)c3)C=C2)c2ccc(O)cc2S(=O)(=O)[O-])cc1`, the Potency entry in experiment [9] and in experiment [6] was “inactive” in each case. In addition, the outcome in experiment [5], in experiment [7] and in experiment [8] was inactive.

`Nc1nc(-c2ccc([N+](=O)[O-])cc2)cs1`: the Potency entry in experiment [1], in experiment [3], in experiment [6] and in experiment [4] was “inactive” in each case.

For the molecule `O=C1c2ccccc2C(=O)c2c(O)ccc(O)c21`, the Potency result in experiment [1], in [2], in experiment [3] and in experiment [4] was “inactive” each time. In addition, the call in experiment [8] was inactive.

As to `CS(=O)(=O)c1ccc([C@@H](C[C@H]2CCC(=O)C2)C(=O)Nc2cnccn2)cc1Cl`, the result in experiment [10] and in experiment [7] was inactive. In addition, the Potency entry in experiment [3] and in [4] was “inactive” in each case.

`CC1=CC[C@@H]2C[C@H]1C2(C)C`: the activity change, negative = cytotoxicity in experiment [1] is -15.6% [at 13.2 µM]. Further, the figures for the viability change, negative = cytotoxic in experiment [2] and in experiment [3] were -2.53% [at 13.7 µM] and 17.4% [at 13.2 µM], respectively. Also, the activation in experiment [7] is -15.3% [at 13.4 µM].

On to `CC(C)CC(O)CC(C)C`, for which the Potency result in [1], in experiment [2], in experiment [3] and in experiment [4] was “inactive” throughout. Besides, the molecule was classed as inactive in experiment [7] and in [8].

As for `CC(C)C1CCC(C(=O)N[C@H](Cc2ccccc2)C(=O)O)CC1` (some centres undefined), the Potency entry in experiment [1], in [3] and in experiment [4] was “inactive” each time. For the same molecule, the outcome in [8] was inactive.

On to `COc1ccc(-n2nc(C(F)F)cc2-c2ccc(S(C)=O)cc2)cc1` (centres undefined), for which, in experiment [10], the result was inactive. For the same molecule, the Potency entry in experiment [2], in [3] and in experiment [4] was “inactive” each time.
